The results in this text go back to PubChem BioAssay (NCATS).

Usually viability stands for a read-out of living cells in per cent, often relative to untreated cells.

“And” between values parts separate entries of the source, which are not always exact repeats. Identical values can stand only once. Records with an inconclusive call do not appear. A number with no mark means an inactive call. The source made the active and inactive calls. The call rests on the fitted dose curve; in most records, active means well fitted curve in the direction sought with a large enough effect; inconclusive means small, poorly fitted or top-dose-only effect, or another doubt; inactive means no such curve, though single readings can be large; an effect the other way counts as inactive or inconclusive.

In assay [1] the target is Cellular tumor antigen p53 (Homo sapiens) (UniProt P04637). In words: Primary qHTS for small molecule compounds that upregulate eGFP-tagged delta133p53alpha (in N-terminal) cells. (AID 2060322). Further: nearly all actives have a fitted effect of over 75% in size. Further: potency means the concentration at half of the fitted maximal effect.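 On activation: cells pre-induced with doxycycline then dosed without doxycycline; series mostly up to about 56 µM; 0% = DMSO vehicle and 100% = reference activator.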 Particulars: NCI-H358 eGFP-delta133p53alpha fluorescence, 24 h; activation: active compounds read high. Summed up:
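NCI-H358 cells pre-induced 24 h with 10 ng/ml doxycycline for eGFP-delta133p53alpha, plated dox-free and exposed 24 h at 37C to titrated compounds. Fixed, Hoechst-stained; gated GFP peak intensity by laser scanning cytometry, normalized to DMSO (0%) and 57.5 uM 5-azacytidine (100%).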
Background: Quantitative high-throughput screening tests each substance at several concentrations.

For assay [2], the target named is Aldehyde dehydrogenase, mitochondrial (Homo sapiens) (UniProt P05091). In words: qHTS for Inhibitors of the Aldehyde Dehydrogenase Family (ALDH2) Primary screen (AID 2061308).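 Further: plate controls were vehicle for no effect and reference inhibitor for full effect; nearly all actives have a fitted effect of over 55% in size.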
Assay [3] addresses Retinaldehyde dehydrogenase 3 (Homo sapiens) (UniProt P47895). The assay can be described thus: qHTS for Inhibitors of the Aldehyde Dehydrogenase Family (ALDH1A3) Validation screen (AID 2061312). Further: on the % scale 0 is the no-effect control and ±100 the full control effect; nearly all actives have a fitted effect of over 45% in size.
Assay [4] shares this target. The assay can be described thus: qHTS for Inhibitors of the Aldehyde Dehydrogenase Family (ALDH1A3) Primary screen (AID 2061315).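 Further: plate controls were DMSO vehicle for no effect and reference inhibitor for full effect.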
A short description of assay [5]: BET inhibitor-based combinations targeting novel dependencies in MECOM-rearranged (r) AML: OCI-AML3 cell line (AID 2202232). Further: nearly all actives have a fitted effect of over 35% in size. Further: potency means the concentration at half of the fitted maximal effect. The following applies: Potency: OCI-AML3 viability. Summed up: (§1)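 Cells were plated at 500 per well and exposed to an 11-point dose series of each drug for 48 hr. Viability was measured by CellTiter-Glo luminescence, normalized to DMSO and empty-well controls, and summarized as AUC and per-cell-line Z-AUC.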

Assay [6] can be described thus: BET inhibitor-based combinations targeting novel dependencies in MECOM-rearranged (r) AML: MV-4-11 cell line (AID 2202233). Further: nearly all actives have a fitted effect of over 45% in size. Further: potency means the concentration at half of the fitted maximal effect. Summed up:
(§2)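 Activity is given as area under the curve and as Z-AUC, mean-centred within each cell line. It comes from 11-point dose curves normalized to DMSO and empty wells. CellTiter-Glo luminescence was read after 48 hr drug exposure of 500 cells/well.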

The nature of assay [7]: BET inhibitor-based combinations targeting novel dependencies in MECOM-rearranged (r) AML: HNT-34 cell line (AID 2202234). Further: nearly all actives have a fitted effect of over 35% in size. Further: potency means the concentration at half of the fitted maximal effect. Summed up:
as §2

Assay [8] is described as follows: BET inhibitor-based combinations targeting novel dependencies in MECOM-rearranged (r) AML: UCSD-AML1 cell line (AID 2202235). Further: nearly all actives have a fitted effect of over 40% in size. Further: potency means the concentration at half of the fitted maximal effect. Summed up:
as §2

Assay [9] in a line: BET inhibitor-based combinations targeting novel dependencies in MECOM-rearranged (r) AML: AML-191 cell line (AID 2202236; further: nearly all actives have a fitted effect of over 35% in size; further: potency means the concentration at half of the fitted maximal effect). Summed up:
as §1

Assay [10] in a line: BET inhibitor-based combinations targeting novel dependencies in MECOM-rearranged (r) AML: AML-194 cell line (AID 2202237; further: nearly all actives have a fitted effect of over 40% in size; further: potency means the concentration at half of the fitted maximal effect). Summed up:
as §1

A short description of assay [11]: BET inhibitor-based combinations targeting novel dependencies in MECOM-rearranged (r) AML: SET-2 cell line (AID 2202231). Further: nearly all actives have a fitted effect of over 35% in size. Further: potency means the concentration at half of the fitted maximal effect.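 On viability: plate controls were DMSO treated cells for no effect and wells without cells for full effect.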 The following applies: SET-2 AML cells viability, CellTiter-Glo luminescence, 48 h; viability: active compounds read low, concentration not given here. Summed up: as §1
In general terms: Cellular ATP, detected with luciferase, serves as a proxy for viable cell number.

Chain of Cellular tumor antigen p53 (Homo sapiens) (P04637 whole entry, looked up): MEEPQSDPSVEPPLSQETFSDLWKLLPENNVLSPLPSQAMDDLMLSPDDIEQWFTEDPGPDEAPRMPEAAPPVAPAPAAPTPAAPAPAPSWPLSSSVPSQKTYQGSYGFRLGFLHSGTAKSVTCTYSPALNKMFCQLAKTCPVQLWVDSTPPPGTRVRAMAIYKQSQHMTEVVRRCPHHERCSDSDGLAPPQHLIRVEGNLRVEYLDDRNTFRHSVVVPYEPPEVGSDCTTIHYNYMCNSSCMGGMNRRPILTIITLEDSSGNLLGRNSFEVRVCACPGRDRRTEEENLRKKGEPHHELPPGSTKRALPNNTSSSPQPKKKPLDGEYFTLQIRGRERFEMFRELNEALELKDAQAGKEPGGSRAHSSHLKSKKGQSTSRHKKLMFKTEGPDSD

On to `COc1cccc2c(NCc3ccccc3)nc(-n3c(N)nc4ccccc43)nc12`, for which, in assay [1], the activation was -21.2%. For the same compound, the Potency entry in assay [2], in assay [3] and in [4] was “inactive” in each case. Moreover, the Potency in [5] is 3.32 µM (active); in assay [6], 7.42 µM (active); in assay [7], 3.72 µM (active); in assay [8] it was 4.17 µM (active); in [9], 2.95 µM (active); in [10], 2.63 µM (active).

For the compound `CC[C@@H](C)Nc1cc(C(=O)NC2CC3CC[C@@H](C2)N3c2ccc(C(=O)C3CC3)cn2)c(C)cc1C(N)=O` (stereo partly specified), the activation in assay [1] was 20.5%. Besides, the Potency entry in assay [2], in assay [3] and in assay [4] was “inactive” in each case. Moreover, the Potency is 0.132 µM (active) in [11]; 0.105 µM (active) in [7]; 0.132 µM (active) in [8]; 0.118 µM (active) in [9]; 0.105 µM (active) in assay [10].

`O=C(Nc1cccc(C(F)(F)F)c1)Nc1cc(S(=O)(=O)NC2CC2)ccc1-c1ccsc1`: the activation in assay [1] is 29.6% and 2.39%. In addition, the Potency entry in assay [2], in [3] and in assay [4] was “inactive” in each case. In assay [6], the Potency was 26.3 µM (active).

On to `Cc1cc(C)cc(NC(=O)Cc2ccc(OC(C)(C)C(=O)O)cc2)c1`, for which the activation in assay [1] was -4.3%. Also, the Potency entry in assay [2], in assay [3], in assay [4], in assay [5], in assay [6] and in assay [7] was “inactive” in each case. The Potency entry in [8], in assay [9] and in assay [10] was “inactive” throughout.

Consider `COc1ccc(N(C)c2nc(C)nc3ccccc23)cc1`, for which, in [1], the activation was 0.477%. For the same compound, the Potency entry in [2], in assay [3] and in assay [4] was “inactive” throughout. For the same compound, the Potency in assay [5] was 0.0093 µM (active); in assay [8] it was 0.0118 µM (active); in [9] it was 0.0093 µM (active).

For the compound `COc1ccc2c(OCc3nnc4ccc(-c5ccccc5)nn34)ccnc2c1`, the activation in assay [1] is -0.776% and -8.11%. Besides, the Potency entry in assay [2], in assay [3], in [4], in [5], in assay [6] and in assay [7] was “inactive” in each case. The Potency result in assay [8], in assay [9] and in assay [10] was “inactive” throughout.

As for `CCCCOc1nc(N)c2c(n1)N(Cc1cccc(CN3CCCC3)c1)CC(=O)N2`, the activation in assay [1] is 5.73%. Moreover, the Potency entry in [2], in assay [3], in assay [4], in assay [8], in [9] and in [10] was “inactive” each time. In addition, the viability in [11] is 111%.

As for `COc1ccc(CCC(=O)Nc2nc3ccc(Cl)cc3s2)cc1OC`, in [1], the activation was 9.8% and 1.91%. The Potency entry in [2], in assay [3], in assay [4], in assay [5], in assay [6] and in assay [8] was “inactive” in each case. The Potency entry in [9] and in [10] was “inactive” in each case.

With `COc1cc(C)c(Sc2cnc(NC(=O)c3ccc(CNC(C)C(C)C)cc3)s2)cc1C(=O)N1CCN(C(C)=O)CC1` (stereo unspecified), the activation in [1] is -11.2% and 19.6%. The Potency entry in assay [2], in assay [3] and in assay [4] was “inactive” in each case. The Potency in assay [5] is 20.9 µM (active); in assay [6] it was 7.42 µM (active); in [7], 16.6 µM (active); in [8], 16.6 µM (active); in assay [9], 16.6 µM (active); in assay [10], 14.8 µM (active).

For the compound `CC(C)n1cnc2c(NCCc3ccc(O)cc3)nc(-c3csc4ccccc34)nc21`, in assay [1], the activation was 28% and 17.7%. The Potency result in [2], in [3] and in assay [4] was “inactive” each time. Also, the Potency in [5], in assay [9] and in assay [10] was 20.9 µM (active) throughout.

For the compound `CC(C)C(=O)Nc1ncc(-c2cc(C(F)F)nn2-c2c(Cl)cccc2Cl)s1`, in [1], the activation was 35.2% and 29.6%. Further, the Potency result in [2], in assay [3], in assay [4] and in assay [8] was “inactive” in each case. Further, the Potency was 23.5 µM (active) in assay [5], 20.9 µM (active) in assay [6], 16.6 µM (active) in [7] and 20.9 µM (active) in assay [9].

As to `CCc1cccc2c3c([nH]c12)[C@@](CC)(CC(=O)O)OCC3`, the activation in assay [1] is -4.77%. Moreover, the Potency result in assay [2], in assay [3], in assay [4], in assay [5], in [6] and in [7] was “inactive” in each case. The Potency result in [8] and in assay [9] was “inactive” throughout.

`CCN(CC)CCNC(=O)c1ccc2nc(-c3ccccc3)c(-c3ccc(CN4CCC(n5c(=O)[nH]c6ccccc65)CC4)cc3)nc2c1`: the Potency is 4.32 µM (active) and 8.49 µM (active) in assay [1]; 8.33 µM (active) in assay [5]; 6.61 µM (active) in assay [6]; 8.33 µM (active) in assay [7]; 9.34 µM (active) in assay [9]; 7.42 µM (active) in [10]. For the same compound, the Potency entry in [2], in assay [3] and in assay [4] was “inactive” throughout.

In the case of `OCCn1cc(-c2cnc3nnn(Cc4ccc5ncccc5c4)c3n2)cn1`, in assay [1], the activation is -13.3% and 3.34%. Moreover, the Potency entry in assay [2], in [3], in assay [4], in assay [8] and in [10] was “inactive” in each case. Moreover, the viability in assay [11] was 101%.

Consider `CCOC(=O)C1=C(C)NC2=C(C(=O)CC(C)(C)C2)C1c1ccc(-c2ccccc2)cc1` (stereo unspecified), for which, in assay [1], the activation is 5.7%. For the same compound, the Potency entry in [2], in [3], in [4], in assay [8], in [9] and in assay [10] was “inactive” throughout. Also, in [5], the Potency was 13.2 µM (active).

Take `CCC[C@H](N[C@H]1CCc2cc(F)cc(F)c2C1)C(=O)Nc1cn(C(C)(C)CNCC(C)(C)C)cn1`: in assay [1], the activation was -12.9%. The Potency result in assay [2], in assay [3], in [4] and in assay [10] was “inactive” in each case. The Potency in [5] was 11.8 µM (active).

On to `COc1ccc(-n2nc(C(N)=O)c3c2C(=O)N(c2ccc(N4CCCCC4=O)cc2)CC3)cc1`, for which, in assay [1], the activation was 22.9% and -7.16%. Besides, the Potency result in [2], in [3], in [4], in assay [5], in assay [6] and in [9] was “inactive” each time. In addition, the Potency entry in [10] was “inactive”.
